The record followed here is PubChem BioAssay.

Experiment [1] relates to Plasmodium falciparum Sir2 (PF13_0152, Sir2A). The experiment is described as follows: Plasmodium falciparum Sir2A binding compounds – biochemical, small-molecule microarray, 635 nm fluorescence, primary screen (AID 1098).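 Note: score merges spot fluorescence intensity with its signal-to-noise ratio.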 As to conditions: fluorescence 635 nm, higher = more signal.
Experiment [2] can be described thus: probe aDKK1 binding to arrayed compounds – biochemical, biotinylated probe, 635/667 nm fluorescence, primary screen (AID 1099).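 Note: score merges 667nm spot fluorescence with signal to noise across triplicate slides; reference of the scale not given here.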 Particulars: small-molecule microarray, higher = more signal.
The nature of experiment [3]: probe aCHRDL2 binding to arrayed compounds – biochemical, biotinylated probe, 635/667 nm fluorescence, primary screen (AID 1100). As to conditions: small-molecule microarray, higher = more signal.
A short description of experiment [4]: change in splice reporter luminescence, either direction, cell-based, HEK293, spliceosome inhibition project, primary screen (AID 1101).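 Note: HEK293 cells carrying a splicing-competent luciferase reporter gene; test concentration not given here.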 As to conditions: HEK293 splicing luciferase reporter, 24 h, higher = more signal, called active from +8 up or from −8 down. For orientation: Reporter assays use an easily measured gene product as a stand-in for the process of interest.

For experiment [5], the target named is Fibroblast growth factor 10 (Homo sapiens) (UniProt O15520). The experiment is described as follows: compounds binding fibroblast growth factor 10 – biochemical, small-molecule microarray, 635 nm fluorescence, primary screen (AID 1102). Particulars: FGF10 binding, fluorescence 635 nm, higher = more signal.
Experiment [6] deals with glycogen synthase kinase-3 (GSK3A per assay name; protocol says GSK3B). The experiment is described as follows: compounds binding glycogen synthase kinase-3 – biochemical, small-molecule microarray, 635 nm fluorescence, GSK3A, primary screen (AID 1103). Note: the record names both GSK3A and GSK3B. Particulars: fluorescence 635 nm, higher = more signal.
Experiment [7] deals with Epidermal growth factor receptor (Homo sapiens) (UniProt P00533). The experiment is described as follows: compounds binding epidermal growth factor receptor – biochemical, small-molecule microarray, 635 nm fluorescence, primary screen (AID 1104).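 Note: score merges 667 nm emission intensity with spot signal to noise over triplicate slides.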 As to conditions: EGFR binding, higher = more signal.
Experiment [8] addresses Follistatin-related protein 3 (Homo sapiens) (UniProt O95633). As to the kind of experiment: compounds binding follistatin-related protein 3 – biochemical, small-molecule microarray, 635 nm fluorescence, primary screen (AID 1105).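 Note: score merges emission near 667 nm and signal to noise per printed spot across three slides.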 Particulars: FSTL3 binding, higher = more signal.
Experiment [9] addresses Dickkopf-related protein 1 (Homo sapiens) (UniProt O94907). As to the kind of experiment: small molecules binding DKK1 protein – biochemical, small-molecule microarray, 635 nm fluorescence scan, primary screen (AID 1106).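 Note: score merges emission near 667 nm with signal to noise over three replicate slides.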 Particulars: higher = more signal.
The subject of experiment [10] is Inhibin beta A chain (activin A). As to the kind of experiment: small molecules binding activin A – biochemical, small-molecule microarray, 635 nm fluorescence scan, primary screen (AID 1107).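 Note: mouse activin A protein probed at 4.33 µg/mL on printed slides; score merges bound-protein fluorescence near 667 nm with spot signal-to-noise.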 Particulars: INHBA, higher = more signal.

Calls of active or inactive are those of the source.

Sequence of Fibroblast growth factor 10 (Homo sapiens) (O15520 whole entry, looked up): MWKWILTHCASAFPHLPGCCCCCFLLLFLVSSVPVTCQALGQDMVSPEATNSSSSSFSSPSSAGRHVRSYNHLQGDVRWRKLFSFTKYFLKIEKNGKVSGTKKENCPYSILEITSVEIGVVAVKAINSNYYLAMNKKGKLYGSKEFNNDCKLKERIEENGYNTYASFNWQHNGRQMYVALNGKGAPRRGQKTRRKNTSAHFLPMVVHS
Sequence of Follistatin-related protein 3 (Homo sapiens) (O95633 whole entry, looked up): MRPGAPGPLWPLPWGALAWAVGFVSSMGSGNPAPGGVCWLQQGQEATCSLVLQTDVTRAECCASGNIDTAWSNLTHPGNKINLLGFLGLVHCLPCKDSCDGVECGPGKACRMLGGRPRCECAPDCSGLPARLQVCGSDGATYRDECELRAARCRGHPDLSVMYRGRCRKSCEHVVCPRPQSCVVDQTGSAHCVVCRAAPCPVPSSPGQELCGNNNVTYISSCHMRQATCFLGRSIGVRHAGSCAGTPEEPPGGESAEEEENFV
Sequence of Dickkopf-related protein 1 (Homo sapiens) (O94907 whole entry, looked up): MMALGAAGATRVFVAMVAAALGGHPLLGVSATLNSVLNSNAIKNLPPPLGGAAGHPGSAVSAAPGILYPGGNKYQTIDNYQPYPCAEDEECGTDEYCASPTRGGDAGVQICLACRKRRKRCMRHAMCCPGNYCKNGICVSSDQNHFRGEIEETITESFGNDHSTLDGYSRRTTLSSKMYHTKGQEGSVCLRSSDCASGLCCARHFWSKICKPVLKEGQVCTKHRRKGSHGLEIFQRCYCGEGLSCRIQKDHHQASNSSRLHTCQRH
Sequence of Epidermal growth factor receptor (Homo sapiens) (P00533 whole entry, looked up): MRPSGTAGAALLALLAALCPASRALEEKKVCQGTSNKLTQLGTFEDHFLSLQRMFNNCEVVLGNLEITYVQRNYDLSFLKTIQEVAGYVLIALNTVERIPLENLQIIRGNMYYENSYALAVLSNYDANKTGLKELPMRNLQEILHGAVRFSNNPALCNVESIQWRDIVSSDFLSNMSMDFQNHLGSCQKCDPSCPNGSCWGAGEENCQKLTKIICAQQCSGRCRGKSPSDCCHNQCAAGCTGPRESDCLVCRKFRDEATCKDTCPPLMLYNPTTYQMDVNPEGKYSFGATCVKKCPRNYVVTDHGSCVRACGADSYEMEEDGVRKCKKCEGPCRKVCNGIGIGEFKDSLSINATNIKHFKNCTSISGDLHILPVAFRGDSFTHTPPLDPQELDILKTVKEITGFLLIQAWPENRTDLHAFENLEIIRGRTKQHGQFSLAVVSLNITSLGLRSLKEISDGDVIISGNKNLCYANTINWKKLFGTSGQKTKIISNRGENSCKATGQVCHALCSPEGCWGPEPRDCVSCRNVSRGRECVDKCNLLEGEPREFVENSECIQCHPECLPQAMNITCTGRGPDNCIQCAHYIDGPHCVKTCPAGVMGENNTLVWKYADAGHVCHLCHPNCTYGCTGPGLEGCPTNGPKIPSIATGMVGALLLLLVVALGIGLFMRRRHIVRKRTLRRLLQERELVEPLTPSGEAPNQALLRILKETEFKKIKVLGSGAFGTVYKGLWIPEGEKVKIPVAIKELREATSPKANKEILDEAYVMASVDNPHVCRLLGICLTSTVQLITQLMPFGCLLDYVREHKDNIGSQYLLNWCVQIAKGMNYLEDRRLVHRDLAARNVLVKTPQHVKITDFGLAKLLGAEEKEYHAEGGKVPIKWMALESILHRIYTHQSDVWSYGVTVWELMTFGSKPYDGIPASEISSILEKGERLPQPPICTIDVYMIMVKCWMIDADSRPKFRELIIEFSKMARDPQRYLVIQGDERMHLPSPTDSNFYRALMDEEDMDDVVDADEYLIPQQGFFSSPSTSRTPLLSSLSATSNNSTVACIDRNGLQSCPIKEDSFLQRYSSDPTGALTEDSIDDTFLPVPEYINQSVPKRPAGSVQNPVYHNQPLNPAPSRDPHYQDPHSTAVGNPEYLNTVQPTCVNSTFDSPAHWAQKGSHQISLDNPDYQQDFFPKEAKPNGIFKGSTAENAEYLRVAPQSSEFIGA

Consider `O=C1[C@H]2[C@H]3[C@H](O)[C@H](O)CC(=NO[C@@H]4O[C@H](CO)[C@@H](O)[C@H](O)[C@H]4O)[C@@H]3CC[C@H]2C(=O)N1C1CCCCC1`, for which the composite z-score was 0.203 in experiment [1]; -0.275 in experiment [2]; -0.458 in experiment [3]; 0.57 in [5]; 0.607 in [6]; 0.46 in [7]. The composite z-score in experiment [8] was 0.542; in [9], 0.353; in experiment [10] it was -0.224. For the same compound, the z-score in experiment [4] is -0.155 (inactive).
Consider `CCOC(=O)[C@H](CC(C)C)NC(=O)CCC1CC(OC(=O)NCCc2ccc(F)cc2)CC2(CCCC(COC(=O)NCCCN3CCCC3=O)O2)O1` (stereo not given in full), for which the composite z-score was -0.0927 in [1]; -0.234 in experiment [2]; -0.509 in experiment [3]; 0.93 in experiment [5]; 0.519 in experiment [6]; 0.261 in experiment [7]. In addition, the composite z-score was 0.572 in experiment [8], 0.946 in [9] and -0.131 in experiment [10]. In addition, the z-score in experiment [4] is 0.764 (inactive).
As for `CC=CC1=C(CO)[C@H](O)[C@H]2O[C@H]2[C@@H]1O`, the composite z-score in [1] is 0.134; in experiment [2] it was -0.416; in [3], -1.13; in [5], 0.733; in [6], 0.403; in experiment [7] it was 0.148. The composite z-score in [8] was 0.608; in experiment [9], 0.943; in [10] it was 0.161. Further, the z-score in experiment [4] was 0.666 (inactive).
For `CCN1C(=O)[C@H]2[C@H]3[C@H](O)[C@H](O)CC(=NOCC(C)C)[C@H]3CC[C@H]2C1=O`, the composite z-score in [1] is 0.301; in experiment [2], -0.311; in [3], -0.621; in [5], 0.531; in experiment [6], 0.636; in experiment [7] it was 0.732. In addition, the composite z-score in experiment [8] is 0.732; in experiment [9], 0.817; in [10], 0.122. Moreover, in [4], the z-score is 0.72 (inactive).
In the case of `CO[C@H]1C[C@@H]2C[C@H](O)CC(CC(=O)O[C@@H](C=CCC(C)C)C[C@@H]3CC[C@H](C)[C@@H](C1)O3)O2`, the composite z-score is 1.02 in experiment [1]; -0.205 in [2]; -0.594 in [3]; 0.682 in experiment [5]; 1.29 in experiment [6]; 0.595 in [7]. Also, the composite z-score in [8] was 0.808; in experiment [9], 1.13; in [10] it was 0.0531. Also, the z-score in [4] is -0.278 (inactive).
With `CC(C)=CCCC(C)=CCON=C1[C@H]2CCn3c(=O)n(-c4ccccc4)c(=O)n3[C@H]2[C@H](O)[C@@H]2O[C@H]12`, the composite z-score in experiment [1] was 1.05; in [2], -0.229; in experiment [3], -0.55; in experiment [5], 0.726; in [6], 1.26; in experiment [7], 0.752. The composite z-score amounted to 1.25 in [8], 0.912 in experiment [9] and 0.722 in [10]. Besides, in experiment [4], the z-score is 1.77 (inactive).
Take `O=C1[C@H]2[C@H]3[C@H](O)[C@H](O)CC(=NO[C@@H]4O[C@H](CO)[C@@H](O)[C@H](O)[C@H]4O)[C@@H]3CC[C@H]2C(=O)N1c1cccc(Oc2ccccc2)c1`: the composite z-score in [1] is 0.405; in experiment [2], -0.327; in experiment [3] it was -0.595; in [5], 0.659; in experiment [6], 0.736; in experiment [7], 0.778. In addition, the composite z-score is 0.711 in experiment [8], 0.701 in experiment [9] and 0.374 in experiment [10]. In addition, the z-score in [4] was 0.302 (inactive).
For the compound `O=C1[C@H]2CCn3c(=O)n(Cc4cc5c(cc4Cl)OCO5)c(=O)n3[C@H]2[C@H](O)[C@@H]2O[C@H]12`, the composite z-score in experiment [1] is 0.652; in experiment [2] it was -0.374; in experiment [3], -0.604; in experiment [5], -0.41; in experiment [6], -0.734; in experiment [7], 0.413. The composite z-score in [8] was -0.0989; in experiment [9], 0.552; in [10] it was 0.73. Also, in [4], the z-score was 0.726 (inactive).
For the compound `CCO[C@H](c1cc(OC)cc([N+](=O)[O-])c1OC)[C@H](C)[C@@H](OC)[C@H](C)C=CCC(=O)OC`, the composite z-score in [1] is 0.535; in experiment [2], 0.481; in [3] it was -0.133; in [5], 0.278; in [6], 0.188; in [7], 0.835. The composite z-score in experiment [8] was 0.723; in experiment [9], -0.359; in experiment [10], -0.334. Further, the z-score in experiment [4] was -0.188 (inactive).
Consider `CCN1C(=O)[C@H]2[C@H]3[C@H](O)[C@H](O)CC(=NOC[C@@H](O)COCc4ccco4)[C@H]3CC[C@H]2C1=O`, for which the composite z-score in experiment [1] was 0.667; in experiment [2], -1; in experiment [3] it was -2.16; in experiment [5], -0.169; in experiment [6], 0.797; in experiment [7] it was 0.816. For the same compound, the figures for the composite z-score in experiment [8], in [9] and in experiment [10] were 0.757, 1.39 and 1.45, respectively. Further, in experiment [4], the z-score is 0.0809 (inactive).
For `CC(CCN1CCCc2nc(C)c(C)cc21)=NO[C@@H](C)c1cn([C@H](CO)Cc2ccccc2)nn1`, the composite z-score in experiment [1] is 0.531; in experiment [2] it was -0.264; in experiment [3] it was -0.388; in experiment [5], 0.817; in [6] it was 0.471; in experiment [7] it was 0.666. The composite z-score in experiment [8] came to 0.698; in experiment [9], 0.928; in [10] it was 1.19. For the same compound, in [4], the z-score was 0.867 (inactive).
Consider `CO[C@@H]1C=CCC(=O)N[C@@H](C)C(=O)OC[C@@H](NS(=O)(=O)c2ccc(C)cc2)[C@H](C)C=CCC(=O)OC[C@H]1C`, for which the composite z-score in [1] is -0.401; in experiment [2], -0.298; in experiment [3] it was -0.748; in experiment [5] it was 0.238; in experiment [6], -0.0731; in [7] it was 0.329. Further, the composite z-score in experiment [8] was 0.828; in experiment [9], 0.359; in [10], 0.976. For the same compound, in experiment [4], the z-score was -0.275 (inactive).
Take `O=C1[C@H]2[C@H]3[C@H](O)[C@H](O)CC(=NOC[C@@H](O)COCc4ccco4)[C@@H]3CC[C@H]2C(=O)N1Cc1ccc2c(c1)OCO2`: the composite z-score in experiment [1] is 0.867; in experiment [2], -0.387; in experiment [3] it was -1.42; in [5] it was -0.454; in experiment [6] it was 1.3; in [7], 1.15. In addition, the composite z-score in experiment [8] was 0.9; in experiment [9] it was 1.47; in experiment [10] it was 0.506. The z-score in [4] was -0.119 (inactive).
